The structures appear in SMILES notation. Out of some 16,000 compounds screened, about 5,700 (36%) were called active. Another 24% or so got no clear call; they are omitted. This is one part of the list. Values without a mark were called inactive. Calls follow the shape of the dose curve; as a rule, active = well fitted curve in the direction sought with a large enough effect; inconclusive = small, poorly fitted or top-dose-only effect, or effect the other way; inactive = no such curve, though single readings can be large or run the other way.
% is scaled to controls: 0 for no effect and ±100 for the full control effect.

Sequence of Cytochrome P450 1A2 (Homo sapiens) (P05177 whole entry, looked up): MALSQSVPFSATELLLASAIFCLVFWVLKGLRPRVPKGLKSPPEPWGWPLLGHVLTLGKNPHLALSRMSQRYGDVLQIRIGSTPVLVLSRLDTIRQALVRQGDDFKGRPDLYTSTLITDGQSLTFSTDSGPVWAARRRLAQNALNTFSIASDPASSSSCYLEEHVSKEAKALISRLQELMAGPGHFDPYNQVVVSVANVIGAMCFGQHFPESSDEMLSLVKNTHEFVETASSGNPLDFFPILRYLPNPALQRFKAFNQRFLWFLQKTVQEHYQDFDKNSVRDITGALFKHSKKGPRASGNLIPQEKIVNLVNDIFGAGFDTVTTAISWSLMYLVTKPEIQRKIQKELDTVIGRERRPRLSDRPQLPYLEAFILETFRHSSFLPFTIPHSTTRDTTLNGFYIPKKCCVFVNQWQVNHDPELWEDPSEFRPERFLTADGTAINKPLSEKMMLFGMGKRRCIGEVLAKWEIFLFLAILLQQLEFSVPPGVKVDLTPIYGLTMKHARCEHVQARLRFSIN

The assay addresses Cytochrome P450 1A2 (Homo sapiens) (UniProt P05177). The assay is described as follows: Cytochrome panel assay with activity outcomes. The note with it: recombinant CYP, pro-luciferin dealkylation, luminescence, p450-cyp1a2; series mostly up to 57.1 µM; activity, negative = inhibition: at the top concentration.
As to `O=C(N/N=C/c1ccc(Cl)cc1)Nc1ccccc1`, the AC50 was 10 µM (active).
Regarding `CCCCn1cnc2c(cnn2-c2ccc(F)cc2)c1=O`, the AC50 was 3.16 µM (active).
On to `CCC1OC23CCCCC2C(C#N)(C(=N)O3)C1(C#N)C#N` (centres undefined), for which the “activity, negative = inhibition” value is 15.5%.
For the compound `O=C(O)[C@H](Cc1ccc(O)c([N+](=O)[O-])c1)N1C(=O)c2ccccc2C1=O`, the activity, negative = inhibition was -17.9% [at 2.29 µM].
In the case of `Cc1cccc(NC(=S)N/N=C/c2ccc([N+](=O)[O-])s2)c1`, the AC50 is 1.41 µM (active).
On the same count and under the same terms, the result for `c1ccn(-c2ccc(N3CCOCC3)cc2)c1` reads 0.251 µM (active).
For the compound `CCOC(=O)c1cnc2cc(-c3ccc(C)cc3)nn2c1-c1ccccc1`, the AC50 was 2.24 µM (active).
Regarding `Cc1cnc(CNc2ncncc2-c2c(C)noc2C)cn1`, the “activity, negative = inhibition” value was -8.28%.
For the compound `Oc1cc2c(cc1O)CN(C(=S)NCCc1ccc(Cl)cc1)CCC2`, the concentration at half-maximal activity (AC50) was 20 µM (active).
Consider `CCOC(=O)CNC(=O)c1cccnc1`, for which the “activity, negative = inhibition” value was -19.8%.
The same measure, in the same setting: the result for `Cc1ccc(SCc2ccc(C(=O)Nc3cc([N+](=O)[O-])ccc3C)cc2)cc1` reads -14.8%.
As to `CN(C)C(=O)c1ccc(-c2ccc3ncnc(Nc4ccccc4)c3c2)cc1`, the AC50 is 15.8 µM (active).
The same measure, in the same setting: the result for `CS(=O)(=O)Nc1cccc(-c2cncnc2NCc2ccccc2)c1` reads 25.1 µM (active).
On the same count and under the same terms, as for `COc1ccccc1-c1nccc(NCc2ccccc2)n1`, the figure is 2.51 µM (active); as for `CCOC(=O)c1ccc(NC(=O)Nc2ccc3c4c(cccc24)C(=O)N3CC)cc1`, 1.58 µM (active).
Still for that read-out and setting: as for `CC(=O)CC(=O)Nc1ccc2ccccc2c1`, the figure is 2 µM (active).
On to `Cn1c(=O)c2c(ncn2CN2CCN(Cn3cnc4c3c(=O)n(C)c(=O)n4C)CC2)n(C)c1=O`, for which the activity, negative = inhibition was -18.2% [at 2.29 µM].
`COc1cc(C(=O)N2CCC(NC(=O)C(Cc3ccc(C(C)C)cc3)NC(C)=O)CC2)cc(OC)c1OC` (centres undefined): the AC50 result is “inactive”.
With `COC(=O)C/C=C\[C@@H](C)[C@@H](/C=N\OC[C@@H](C)[C@H](OCc1ccccc1)C(C)C)OC`, the activity, negative = inhibition was -0.613% [at 11.4 µM].
Same read-out and setting: as for `COc1ccc(COC(=O)N/N=C2/C[C@@H](O)[C@@H](O)[C@@H]3[C@H]4C(=O)N(c5ccc(F)cc5F)C(=O)[C@@H]4CC[C@H]23)cc1`, the figure is -6.28% [at 11.4 µM]; as for `CC1CCCC(C)N1C(=O)C1CC(c2ccc(F)cc2)=NO1` (centres undefined), -45.5%.
Still for that read-out and setting: the result for `O=C(c1ccccc1)c1nc2ccccc2n(CCCn2c(=O)c(C(=O)c3ccccc3)nc3ccccc32)c1=O` reads -29.7%.
With `Cc1nc2cnc(Oc3cccc(Cl)c3)nc2n(C2CC2)c1=O`, the AC50 was 6.31 µM (active).
The same measure, in the same setting: the result for `O=C(COC(=O)c1cnccn1)NCc1ccccc1` reads 22.4 µM (active).
Take `COc1ccc2nc3c(c([Si](C)(C)C(C)(C)C)c2c1)Cn1c-3cccc1=O`: the AC50 is 0.794 µM (active).
Same read-out and setting: the result for `Cc1nc2cncnc2n(Cc2ccccc2)c1=O` reads 12.6 µM (active).
`CC(C)CN1CCC2(CC1)CCN(C(=O)c1cnccn1)CC2`: the “activity, negative = inhibition” value is -7.79%.
With `CC(C)CCn1c(Oc2ccccc2Cl)nc2c1c(=O)n(C)c(=O)n2C`, the AC50 was 14.1 µM (active).
Same read-out and setting: as for `Cc1c(OC(=O)c2ccc([N+](=O)[O-])cc2)c2c(c[n+]1C)COC(C)(C)OC2`, the figure is 17.8 µM (active); as for `COCCNc1ncnc2ccc(-c3cccc(NS(C)(=O)=O)c3)cc12`, 0.794 µM (active).
On to `COC(=O)C1=C(C)N=C2SC(C)C(=O)N2C1/C=C/c1ccccc1` (centres undefined), for which the “activity, negative = inhibition” value is -17.6%.
On the same count and under the same terms, the result for `COc1cccc(C(=O)Nc2ccc(-c3nnc(-c4ccco4)o3)cc2)c1` reads 2.32%.
On the same count and under the same terms, the result for `O=C(O)CONC(=O)c1cc(OCC(F)(F)F)ccc1OCC(F)(F)F` reads -17.8%; that for `CCN(CC)C(=O)C1CC(=O)N(c2ccc(OC)cc2)C1c1ccc(OC)cc1` (centres undefined), -0.516%.
In the case of `CCCc1c(-c2ccc(O)cc2)nn(-c2ccc(O)cc2)c1-c1ccc(O)cc1`, the AC50 was 20 µM (active).
Regarding `CCCS(=O)(=O)N1CCCC(C(=O)N2CCN(C(=O)OCC)CC2)C1` (centres undefined), the AC50 was 10 µM (active).
The same measure, in the same setting: the result for `CN(Cc1ccco1)c1nc(-c2ccccc2C(F)(F)F)nc2ccccc12` reads 2 µM (active); that for `CC1=Nc2ccccc2/C1=C\c1nc(-c2ccc(C(F)(F)F)cc2)oc1O`, 0.891 µM (active).
For the compound `CCOc1[nH]n(-c2ccc(Cl)cc2)c(=O)c1C=Nc1ccc(Cl)cc1`, the AC50 is 2.82 µM (active).
In the case of `OC[C@@H]1NC[C@@H](O)[C@@H](O)[C@H]1O`, the “activity, negative = inhibition” value is -2.8%.
Same read-out and setting: as for `CCN1CCN(C(=O)N[C@H](C(=O)N[C@@H]2C(=O)N3C(C(=O)O)=C(CSc4nnnn4C)CS[C@@H]23)c2ccc(O)cc2)C(=O)C1=O`, the figure is -9.57% [at 25.6 µM].
For `N#CCCn1c(=O)c(-c2cccs2)nc2cnc(Nc3ccccc3)nc21`, the AC50 was 5.01 µM (active).
On the same count and under the same terms, the result for `N=c1n(CCN2CCOCC2)c2ccccc2n1CC(=O)c1ccc(Cl)c(Cl)c1` reads 1.26 µM (active).
On to `O=C(Nc1ccccc1N1CCN(C(=O)c2ccc(Cl)cc2)CC1)c1cc(Br)ccc1Cl`, for which the “activity, negative = inhibition” value is -26.3%.
On to `Cc1ccc(-n2c(O)cnc2Nc2nc(C)cc(C)n2)cc1`, for which the AC50 was 5.01 µM (active).
As to `Cn1c(=O)[nH]c(=O)c2c1nc(CN1CCOCC1)n2CCCO`, the “activity, negative = inhibition” value is 2.56%.
With `CCOc1ccc(C(C)=O)cc1N1C(=O)C2C(C1=O)C1C=CC2C12CC2` (centres undefined), the “activity, negative = inhibition” value was -21.9%.
As for `CCC(C)NC(=O)NC(=O)N(C1CCCCC1)S(C)(=O)=O` (centres undefined), the “activity, negative = inhibition” value is 6.61%.
Same read-out and setting: the result for `COc1ccccc1CN1CC[C@@]2(CCCN(C(C)=O)C2)C1` reads 2.29%.

By AC50 is commonly meant the concentration giving half of the maximal activity seen.

The values are drawn from PubChem BioAssay AID1851 (National Center for Advancing Translational Sciences (NCATS), 2009).
